Compounds without any hit were thinned out: in the full panel of roughly 83,000, 20% have a hit.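 A percent growth of 40 corresponds to 60% growth inhibition; 0 means no net growth; -100 means all cells died. Active threshold: below 10.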 Calls of active or inactive are those of the source.
Columns and labels:
Assay in all cases: NCI-60 one-dose screen, 48 h (100 = growth as untreated, 0 = no growth, -100 = all killed)
Conditions in all cases: 10 µM unless noted
SK-MEL-2 melanoma = tested on: SK-MEL-2 melanoma
EKVX NSCLC = tested on: EKVX NSCLC
SN12C renal = tested on: SN12C renal
UO-31 renal = tested on: UO-31 renal
TK-10 renal = tested on: TK-10 renal
ACHN renal = tested on: ACHN renal
A498 renal = tested on: A498 renal
CCRF-CEM leukemia = tested on: CCRF-CEM leukemia
SR leukemia = tested on: SR leukemia
RPMI-8226 leukemia = tested on: RPMI-8226 leukemia
OVCAR-8 ovarian = tested on: OVCAR-8 ovarian
OVCAR-5 ovarian = tested on: OVCAR-5 ovarian
OVCAR-4 ovarian = tested on: OVCAR-4 ovarian
SK-OV-3 ovarian = tested on: SK-OV-3 ovarian
OVCAR-3 ovarian = tested on: OVCAR-3 ovarian
HS 578T breast = tested on: HS 578T breast
NCI/ADR-RES ovarian = tested on: NCI/ADR-RES ovarian
T-47D breast = tested on: T-47D breast
MOLT-4 leukemia = tested on: MOLT-4 leukemia
IGROV1 ovarian = tested on: IGROV1 ovarian

Measured: growth

CC1(C)CC[C@]2(c3nnc(-c4ccncc4)o3)CC[C@]3(C)C(=CC[C@@H]4[C@@]5(C)CCC(=O)C(C)(C)[C@@H]5CC[C@]43C)[C@@H]2C1
inactive: SK-MEL-2 melanoma 96% | EKVX NSCLC 76.3% | SN12C renal 79.7% | UO-31 renal 77.5% | TK-10 renal 128% | ACHN renal 88.7% | A498 renal 106% | CCRF-CEM leukemia 75.5% | SR leukemia 63.7% | RPMI-8226 leukemia 62.4% | OVCAR-8 ovarian 81.1% | OVCAR-5 ovarian 99.9% | OVCAR-4 ovarian 89.2% | SK-OV-3 ovarian 104% | OVCAR-3 ovarian 80.8% | HS 578T breast 98.6% | NCI/ADR-RES ovarian 97.2% | T-47D breast 65.9%

N#Cc1c(-c2ccc(F)cc2)nc(N=Nc2c(O)[nH]c3ccccc23)nc1N1CCOCC1
inactive: SK-MEL-2 melanoma 105% | EKVX NSCLC 77.6% | SN12C renal 30.4% | UO-31 renal 60.4% | TK-10 renal 65.4% | ACHN renal 65.5% | A498 renal 80.8% | MOLT-4 leukemia 95.3% | SR leukemia 88.2% | RPMI-8226 leukemia 80.4% | OVCAR-8 ovarian 77.7% | OVCAR-5 ovarian 82.6% | SK-OV-3 ovarian 88.2% | IGROV1 ovarian 59.9% | OVCAR-3 ovarian 72.9% | HS 578T breast 38.5% | NCI/ADR-RES ovarian 57.3% | T-47D breast 80.2%
active: OVCAR-4 ovarian -35.5%

N#Cc1nc(-c2ccccc2)oc1S(=O)(=O)NCC(c1ccc(Cl)cc1)N1CCCCC1 (stereo unspecified)
inactive: SK-MEL-2 melanoma 72.2% | EKVX NSCLC 106% | SN12C renal 65.6% | UO-31 renal 65.5% | TK-10 renal 112% | ACHN renal 82.7% | A498 renal 102% | SR leukemia 12.2% | OVCAR-8 ovarian 71.3% | OVCAR-5 ovarian 102% | OVCAR-4 ovarian 99.3% | SK-OV-3 ovarian 113% | IGROV1 ovarian 44.2% | OVCAR-3 ovarian 61.9% | HS 578T breast 102% | NCI/ADR-RES ovarian 91.1% | T-47D breast 65.1%
active: MOLT-4 leukemia 1.32% | RPMI-8226 leukemia 3.47%

COc1ccc(Nc2nc(SCC(C)C)nc(-c3ccc(F)cc3)c2C#N)cc1
inactive: SK-MEL-2 melanoma 72.4% | EKVX NSCLC 69.4% | SN12C renal 85.9% | UO-31 renal 68.9% | TK-10 renal 92.1% | ACHN renal 72% | A498 renal 30.7% | CCRF-CEM leukemia 33.3% | SR leukemia 20.1% | RPMI-8226 leukemia 88% | OVCAR-8 ovarian 89.4% | OVCAR-5 ovarian 94.3% | OVCAR-4 ovarian 80.9% | SK-OV-3 ovarian 73.4% | IGROV1 ovarian 71.4% | OVCAR-3 ovarian 21% | HS 578T breast 79.1% | NCI/ADR-RES ovarian 40.3% | T-47D breast 65%

N#Cc1c(-c2ccc(Cl)cc2)cc(-c2cc3ccccc3o2)nc1SCC(=O)c1ccc(Cl)cc1
inactive: SK-MEL-2 melanoma 91% | EKVX NSCLC 116% | SN12C renal 94.2% | UO-31 renal 79.8% | TK-10 renal 139% | ACHN renal 86.9% | CCRF-CEM leukemia 106% | MOLT-4 leukemia 95.1% | SR leukemia 80.2% | RPMI-8226 leukemia 83.6% | OVCAR-8 ovarian 104% | OVCAR-5 ovarian 88.4% | OVCAR-4 ovarian 104% | SK-OV-3 ovarian 103% | IGROV1 ovarian 71.5% | OVCAR-3 ovarian 104% | HS 578T breast 96.3% | NCI/ADR-RES ovarian 97.9% | T-47D breast 108%

FC(F)(F)c1ccc2c(Nc3cccc(C4CC(c5ccccc5)=NN4c4ccc(Cl)cc4)c3)ccnc2c1 (stereo unspecified)
inactive: SK-MEL-2 melanoma 87.2% | EKVX NSCLC 82.6% | SN12C renal 37.7% | UO-31 renal 35.9% | TK-10 renal 82.3% | ACHN renal 73.3% | OVCAR-8 ovarian 29.8% | OVCAR-5 ovarian 95.5% | OVCAR-4 ovarian 66.6% | SK-OV-3 ovarian 80.9% | IGROV1 ovarian 20.1% | OVCAR-3 ovarian 19.5% | HS 578T breast 84.8% | NCI/ADR-RES ovarian 35.3% | T-47D breast 61.9%
active: CCRF-CEM leukemia 3.45% | MOLT-4 leukemia 4.86% | SR leukemia -10.9% | RPMI-8226 leukemia -19.5%

Nc1n[nH]c2cccc(C#Cc3cccc(NC(=O)c4cc(N5CCOCC5)cc(C(F)(F)F)c4)c3)c12
inactive: EKVX NSCLC 59.9% | SN12C renal 57.6% | UO-31 renal 17.5% | TK-10 renal 36.5% | ACHN renal 25.3% | MOLT-4 leukemia 30.4% | SR leukemia 43.5% | RPMI-8226 leukemia 40.5% | OVCAR-8 ovarian 45.5% | OVCAR-5 ovarian 42.4% | OVCAR-4 ovarian 51.5% | SK-OV-3 ovarian 35.1% | OVCAR-3 ovarian 67.3% | HS 578T breast 40.5% | NCI/ADR-RES ovarian 47% | T-47D breast 28.3%
active: SK-MEL-2 melanoma 0.377% | A498 renal -5.08% | IGROV1 ovarian 9.97%

COc1cc(C(=O)Nc2cc(O)c(C/C=C(\C)CCC=C(C)C)c(O)c2)cc2c1O[C@]1(C)CC[C@@H](O)C(C)(C)[C@H]1C2
active: SK-MEL-2 melanoma 5.69% | UO-31 renal -31.9% | CCRF-CEM leukemia 7.08% | MOLT-4 leukemia -2.24% | SR leukemia 1.41% | RPMI-8226 leukemia -23.6% | OVCAR-3 ovarian 5.54% | HS 578T breast -1.79% | T-47D breast 9.68%
inactive: EKVX NSCLC 31.7% | SN12C renal 26.5% | TK-10 renal 40.9% | ACHN renal 18.5% | OVCAR-8 ovarian 29.9% | OVCAR-5 ovarian 48.5% | OVCAR-4 ovarian 32.8% | SK-OV-3 ovarian 17.9% | IGROV1 ovarian 33.7% | NCI/ADR-RES ovarian 57.7%

C[C@H](Oc1cc(-c2cnn(C3CCNCC3)c2)cnc1N)c1c(Cl)ccc(F)c1Cl
inactive: SK-MEL-2 melanoma 71.1% | EKVX NSCLC 79.6% | SN12C renal 54.2% | UO-31 renal 61.7% | TK-10 renal 88.7% | ACHN renal 75.6% | CCRF-CEM leukemia 34.6% | MOLT-4 leukemia 14% | RPMI-8226 leukemia 23.3% | OVCAR-8 ovarian 77.7% | OVCAR-5 ovarian 94.3% | OVCAR-4 ovarian 66.7% | SK-OV-3 ovarian 87.2% | OVCAR-3 ovarian 72.3% | HS 578T breast 56.5% | NCI/ADR-RES ovarian 85.1% | T-47D breast 55.7%
active: SR leukemia -22.1%

OCCNc1nc(NCCO)nc(Nc2ccc(C3=NN(c4cc(Cl)cc(Cl)c4)C(c4ccc(Cl)cc4)C3)cc2)n1 (stereo unspecified)
active: TK-10 renal -2.42% | MOLT-4 leukemia 2.38% | SR leukemia -29.5% | RPMI-8226 leukemia -8.1% | OVCAR-4 ovarian -17.6% | IGROV1 ovarian -11.6% | OVCAR-3 ovarian -60.4%
inactive: SK-MEL-2 melanoma 73.7% | EKVX NSCLC 20.6% | SN12C renal 25.1% | UO-31 renal 18.1% | ACHN renal 50.8% | CCRF-CEM leukemia 13.3% | OVCAR-8 ovarian 20.8% | OVCAR-5 ovarian 86% | SK-OV-3 ovarian 83.1% | HS 578T breast 11.6% | NCI/ADR-RES ovarian 20.6% | T-47D breast 87.1%

CC1=C/C(=N\N=C2/C=C(C)CC(C)(C)C2)CC(C)(C)C1
inactive: SK-MEL-2 melanoma 107% | EKVX NSCLC 108% | SN12C renal 108% | UO-31 renal 83.7% | TK-10 renal 95.2% | ACHN renal 110% | CCRF-CEM leukemia 97.9% | MOLT-4 leukemia 96.3% | SR leukemia 97.3% | RPMI-8226 leukemia 102% | OVCAR-8 ovarian 95.2% | OVCAR-5 ovarian 107% | OVCAR-4 ovarian 106% | SK-OV-3 ovarian 97% | IGROV1 ovarian 103% | OVCAR-3 ovarian 112% | HS 578T breast 103% | NCI/ADR-RES ovarian 104% | T-47D breast 97.3%

CCCCc1n(Cc2ccc3ccccc3c2)c2ccccc2[n+]1Cc1ccc2ccccc2c1
active: SK-MEL-2 melanoma -73.5% | EKVX NSCLC -84.6% | SN12C renal -92.3% | UO-31 renal -90.3% | TK-10 renal -87.1% | ACHN renal -91.4% | A498 renal -92.7% | SR leukemia -54.1% | RPMI-8226 leukemia -37.9% | OVCAR-8 ovarian -76.7% | OVCAR-5 ovarian -94.1% | OVCAR-4 ovarian -90.7% | SK-OV-3 ovarian -65.5% | IGROV1 ovarian -80.1% | OVCAR-3 ovarian -87.8% | HS 578T breast -61.5% | T-47D breast -62.1%

O=C(Nc1cc(=O)[nH]c(=O)[nH]1)C(Cl)Cl
inactive: SK-MEL-2 melanoma 105% | EKVX NSCLC 114% | SN12C renal 98% | UO-31 renal 88.8% | TK-10 renal 101% | ACHN renal 111% | CCRF-CEM leukemia 96% | MOLT-4 leukemia 98.4% | SR leukemia 98.6% | RPMI-8226 leukemia 101% | OVCAR-8 ovarian 102% | OVCAR-5 ovarian 112% | OVCAR-4 ovarian 112% | SK-OV-3 ovarian 107% | IGROV1 ovarian 108% | OVCAR-3 ovarian 113% | HS 578T breast 95.4% | NCI/ADR-RES ovarian 111%

COc1ccc(-n2nc(C(=O)NCC(=O)O)nc2-c2ccccc2)cc1
inactive: SK-MEL-2 melanoma 99.8% | EKVX NSCLC 108% | SN12C renal 105% | UO-31 renal 87.5% | TK-10 renal 94.1% | ACHN renal 108% | CCRF-CEM leukemia 102% | MOLT-4 leukemia 100% | SR leukemia 102% | RPMI-8226 leukemia 112% | OVCAR-8 ovarian 111% | OVCAR-5 ovarian 100% | OVCAR-4 ovarian 111% | SK-OV-3 ovarian 111% | OVCAR-3 ovarian 116% | HS 578T breast 115%

Nc1c(C(=O)Nc2ccccc2)sc2nc3c(cc12)CN(C(=O)OCc1ccccc1)CC3
inactive: SK-MEL-2 melanoma 31.8% | EKVX NSCLC 69.6% | SN12C renal 66% | UO-31 renal 67.5% | TK-10 renal 98.8% | ACHN renal 60.2% | A498 renal 44.6% | SR leukemia 25.1% | RPMI-8226 leukemia 53.1% | OVCAR-8 ovarian 68.9% | OVCAR-5 ovarian 91.7% | OVCAR-4 ovarian 75.4% | SK-OV-3 ovarian 43.7% | IGROV1 ovarian 56.4% | OVCAR-3 ovarian 16% | HS 578T breast 53.5% | NCI/ADR-RES ovarian 45.6% | T-47D breast 68.2%

— PubChem BioAssay (NCI)
